Experimental data as given in the supplement of paper PMC7366291.
Counter-ions that a name gives are not always drawn. ± gives the standard deviation or the standard deviation of the averaged measurements.

How the values were obtained:
Settings in all cases: 25 µM; exposure: 24-48 hpf
[1] = test system: Danio rerio Tg(wt1b:EGFP) embryo, pronephros; assay: glomerular separation, fold change vs DMSO control; higher = glomeruli further apart (abnormal)
Method in brief: (§1)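 In HEPES-buffered E3 with 0.003% PTU and 0.5% DMSO, dechorionated Tg(wt1b:EGFP) zebrafish embryos were exposed to 25 μM compound from 24 to 48 hpf at 28.5°C. Pronephroi were then imaged dorsally at 470 nm in 10 z-slices, in 96-well plates filled with agarose. On maximum projections, a Fiji macro turned 16 manually placed reference points into distances and angles, and values more than 2 SD from the feature mean were excluded. Features are fold changes relative to the mean of DMSO-treated embryos from the same day.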

[2] = test system: Danio rerio Tg(wt1b:EGFP) embryo, pronephros; assay: glomerular width (mean of left and right), fold change vs DMSO control; higher = wider glomerulus
Method in brief: as §1

[3] = test system: Danio rerio Tg(wt1b:EGFP) embryo, pronephros; assay: fraction of imaged embryos annotated as normal kidney; higher = less nephrotoxic; extreme values may be limits of the assay
Method in brief: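 The read-out is the proportion of embryos in each treatment manually annotated as normal-kidney. Exposure ran from 24 to 48 hpf at 28.5°C in 12-well plates, using dechorionated Tg(wt1b:EGFP) zebrafish embryos in 5 mM HEPES-buffered E3 with 0.003% PTU, 0.5% DMSO and 25 μM compound. For imaging, larvae were anaesthetised with tricaine, positioned dorsally in agarose-filled 96-well plates and captured by widefield fluorescence (470 nm, 10 z-slices), with scoring done on maximum projections.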

[4] = test system: Danio rerio Tg(wt1b:EGFP) embryo, pronephros; assay: pronephric angle neck segment to proximal convoluted tubule (mean of left and right), fold change vs DMSO control; higher = larger pronephric angle
Method in brief: as §1

SMILES	glomerular separation [1]	glomerular width [2]	fraction of imaged embryos annotated as normal kidney [3]	pronephric angle neck segment [4]
CC(C(=O)O)c1ccc(C(=O)c2cccs2)cc1 (stereo unspecified) [Suprofen]	1.78 ± 0.63	1.02 ± 0.14	0.75	1.03 ± 0.081
N=C(N)NC(=O)c1nc(Cl)c(N)nc1N [Amiloride hydrochloride dihydrate]	0.835 ± 0.27	0.978 ± 0.074	0.583	0.985 ± 0.023
C[C@]12CC[C@@H]3c4ccc(O)cc4CC[C@H]3[C@@H]1CCC2=O [Estrone]	0.922 ± 0.35	0.983 ± 0.0046	1	1.05 ± 0.019
OC(CCN1CCCCC1)(c1ccccc1)C1CC2C=CC1C2 (stereo unspecified) [Biperiden hydrochloride]	1.06 ± 0.13	1.02 ± 0.047	0.917	1.01 ± 0.022
CC(CNC1CCCCC1)OC(=O)c1ccccc1 (stereo unspecified) [Hexylcaine hydrochloride]	0.859 ± 0.46	0.937 ± 0.014	0.857	1.09 ± 0.14
Nc1cc(N2CCCCC2)nc(N)[n+]1[O-] [Minoxidil]	0.953 ± 0.24	1.05 ± 0.053	0.917	0.99 ± 0.065
N=C(N)NC(=N)NCCc1ccccc1 [Phenformin hydrochloride]	0.95 ± 0.25	0.978 ± 0.021	0.917	0.956 ± 0.029
CC(=O)OC[C@H]1O[C@@H]([S-])[C@H](OC(C)=O)[C@@H](OC(C)=O)[C@@H]1OC(C)=O.CCP(CC)CC.[Au+] [Auranofin]	1.55 ± 0.79	0.789 ± 0.038	0.417	1.19 ± 0.024
CC(=O)Nc1nnc(S(N)(=O)=O)s1 [Acetazolamide]	0.751 ± 0.2	0.973 ± 0.029	0.917	0.9766 ± 0.0062
Cc1onc(-c2ccccc2Cl)c1C(=O)N[C@@H]1C(=O)N2[C@@H]1SC(C)(C)[C@@H]2C(=O)O [Cloxacillin sodium salt]	1.06 ± 0.42	1.172 ± 0.0081	0.833	1 ± 0.035
CN1CCC(OC(c2ccccc2)c2ccccc2)CC1 [Diphenylpyraline hydrochloride]	1.02 ± 0.24	1.07 ± 0.053	1	0.963 ± 0.035
COc1ccc(-c2ccc3cc(C(=O)O)ccc3c2)cc1C12CC3CC(CC(C3)C1)C2 [Adapalene]	0.97 ± 0.49	0.993 ± 0.012	0.833	1.1 ± 0.0022
CCOC(=O)[C@@](C)(N)Cc1ccc(O)c(O)c1 [Methyldopate hydrochloride]	1.28 ± 0.62	0.9116 ± 0.0027	0.667	1.014 ± 0.0011
CN(C)CCCN1c2ccccc2Sc2ccccc21 [Promazine hydrochloride]	1.25 ± 0.35	1.044 ± 0.0041	0.75	0.962 ± 0.047
Nc1c2ccccc2nc2ccccc12 [Aminacrine]	0.947 ± 0.57	1.01 ± 0.055	1	0.996 ± 0.028
CCN[C@H]1C[C@H](C)S(=O)(=O)c2sc(S(N)(=O)=O)cc21 [Dorzolamide hydrochloride]	1.08 ± 0.35	0.955 ± 0.029	0.75	1.024 ± 0.0028
CCCc1cc(=O)[nH]c(=S)[nH]1 [Propylthiouracil]	0.81 ± 0.17	1.058 ± 0.0069	1	1.02 ± 0.044
CC(C)NCC(O)c1ccc2ccccc2c1 (stereo unspecified) [Pronethalol hydrochloride]	0.915 ± 0.49	0.96 ± 0.036	0.833	1.03 ± 0.06
COc1cccc(OC)c1C(=O)N[C@@H]1C(=O)N2[C@@H]1SC(C)(C)[C@@H]2C(=O)O [Methicillin sodium]	1.21 ± 0.55	1.05 ± 0.057	0.5	1 ± 0.037
CCCCOc1cc(C(=O)OCCN(CC)CC)ccc1N [Benoxinate hydrochloride]	0.798 ± 0.38	1.07 ± 0.018	0.833	0.9693 ± 0.0068
CN(C)CCCN1c2ccccc2CCc2ccc(Cl)cc21 [Clomipramine hydrochloride]	1.18 ± 0.38	0.947 ± 0.035	0.667	1.06 ± 0.014
CC(C)(O/N=C(\C(=O)N[C@@H]1C(=O)N2C(C(=O)[O-])=C(C[n+]3ccccc3)CS[C@H]12)c1csc(N)n1)C(=O)O [Ceftazidime pentahydrate]	0.761 ± 0.12	0.993 ± 0.046	1	0.961 ± 0.018
COc1ccc(OC)c(C(O)CNC(=O)CN)c1 (stereo unspecified) [Midodrine hydrochloride]	0.483 ± 0.2	1.2 ± 0.062	0.833	0.765 ± 0.013
CCOC(=O)OC(C)OC(=O)[C@@H]1N2C(=O)[C@@H](NC(=O)[C@H](N)c3ccccc3)[C@H]2SC1(C)C (stereo partly specified) [Bacampicillin hydrochloride]	0.948 ± 0.29	1.01 ± 0.017	0.917	0.968 ± 0.034
COCCOC(=O)C1=C(C)NC(C)=C(C(=O)OC/C=C/c2ccccc2)C1c1cccc([N+](=O)[O-])c1 (stereo unspecified) [Cilnidipine]	3.85 ± 1.1	0.735 ± 0.012	0	1.248 ± 0.0032
COC(=O)Nc1nc2cc(Sc3ccccc3)ccc2[nH]1 [Fenbendazole]	4 ± 2.6	0.568 ± 0.027	0	1.8 ± 0.13
CC1(C)S[C@@H]2[C@H](NC(=O)Cc3ccccc3)C(=O)N2[C@H]1C(=O)O [Benzylpenicillin sodium]	0.915 ± 0.33	1.02 ± 0.014	0.833	1.017 ± 0.0055
COc1ccc(CN2CCN(C(c3ccc(F)cc3)c3ccc(F)cc3)CC2)c(OC)c1OC [Lomerizine hydrochloride]	0.888 ± 0.33	0.9746 ± 0.0083	0.583	0.99 ± 0.019
Cc1c(Cl)cccc1Nc1ncccc1C(=O)O [Clonixin Lysinate]	4.04 ± 1.5	0.545 ± 0.048	0	1.81 ± 0.068
